Several values for one entry are separate records, joined by “and”; a condition that tells them apart may be missing. Equal entries are not always repeated. More than one record can exist for a structure, and the calls need not agree. Activity calls are given as the source filed them. Rule for the calls: active = hit-call score of the fitted dose curve at least 0.9, where 1 is the maximum; inactive = score below 0.9.
How the values were obtained:
[1] = read-out: Vascular cell adhesion molecule 1 (VCAM1), VCAM1 (gene 7412); experiment: BSK_hDFCGF_VCAM1: BioMAP Diversity Plus: hDFCGF Assay for Vascular cell adhesion molecule 1 (VCAM1) Biomarker Activity (AID 2283065); conditions: primary human foreskin fibroblasts; actives raise or lower the signal;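 for AC50: VCAM-1 protein level quantified by ELISA after 24 h chemical exposure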
How it was run: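 Cells are dosed, cultured for 24 h, then VCAM-1 is quantified by ELISA; signal increases and decreases are both fitted relative to DMSO.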

[2] = read-out: Plasminogen activator inhibitor-1 (PAI1), SERPINE1 (gene 5054); experiment: BSK_hDFCGF_PAI1: BioMAP Diversity Plus: hDFCGF Assay for Plasminogen activator inhibitor-1 (PAI1) Biomarker Activity (AID 2283066); conditions: primary human foreskin fibroblasts; actives raise or lower the signal
How it was run: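 PAI-1 levels in human dermal foreskin fibroblasts were quantified by ELISA 24 h after dosing, with gain or loss analysed against DMSO. Overt cytotoxicity was checked by sulforhodamine B total-protein staining in parallel cultures.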

[3] = read-out: Intercellular Adhesion Molecule 1 (ICAM1), ICAM1 (gene 3383); experiment: BSK_KF3CT_ICAM1: BioMAP Diversity Plus: KF3CT Assay for Intercellular Adhesion Molecule 1 (ICAM1) Biomarker Activity (AID 2283067); conditions: primary human keratinocytes with fibroblasts; actives raise or lower the signal
How it was run: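 Dose the keratinocyte/fibroblast co-culture, wait 24 h, measure ICAM-1 by ELISA, then fit increases or decreases against DMSO. Cytotoxicity is checked in parallel cultures by SRB total-protein staining.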

[4] = read-out: Interferon-gamma inducible Protein 10 (IP10), CXCL10 (gene 3627); experiment: BSK_KF3CT_IP10: BioMAP Diversity Plus: KF3CT Assay for Interferon-gamma inducible Protein 10 (IP10) Biomarker Activity (AID 2283068); conditions: primary human keratinocytes with fibroblasts; actives raise or lower the signal
How it was run: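 ELISA read-out of IP-10 after 24 h chemical dosing of human skin primary co-culture (keratinocytes, foreskin fibroblasts). Gain or loss of signal relative to DMSO, bidirectional curve fit.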

[5] = BSK_KF3CT_SRB: Viability Assessment in the BioMAP Diversity Plus: KF3CT Assay (AID 2283069); conditions: primary human keratinocytes with fibroblasts;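 note: fitted for both signal gain and loss against DMSO baseline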
How it was run: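 Overt cytotoxicity is assessed as total protein by sulforhodamine B staining in parallel human skin co-cultures at 24 h after dosing. DMSO serves as negative control and baseline.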

[6] = read-out: Interleukin-1 alpha (IL1a), IL1A (gene 3552); experiment: BSK_KF3CT_IL1a: BioMAP Diversity Plus: KF3CT Assay for Interleukin-1 alpha (IL1a) Biomarker Activity (AID 2283070); conditions: primary human keratinocytes with fibroblasts; actives raise or lower the signal
How it was run: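 Readout is IL-1a level by ELISA, compared bidirectionally with DMSO as baseline. Cells: human keratinocytes co-cultured with foreskin fibroblasts, harvested 24 h post-dose.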

[7] = read-out: TIMP metallopeptidase inhibitor 2 (TIMP2), TIMP2 (gene 7077); experiment: BSK_KF3CT_TIMP2: BioMAP Diversity Plus: KF3CT Assay for TIMP metallopeptidase inhibitor 2 (TIMP2) Biomarker Activity (AID 2283071); conditions: primary human keratinocytes with fibroblasts; actives raise or lower the signal
How it was run: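 TIMP-2 measured by ELISA at 24 h in human keratinocyte/fibroblast primary co-cultures exposed to chemicals. Both increases and decreases were fitted against DMSO. Parallel cultures were stained with SRB for total protein as an overt-cytotoxicity check.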

[8] = read-out: Transforming growth factor beta 1 (TGFb1), TGFB1 (gene 7040); experiment: BSK_KF3CT_TGFb1: BioMAP Diversity Plus: KF3CT Assay for Transforming growth factor beta 1 (TGFb1) Biomarker Activity (AID 2283072); conditions: primary human keratinocytes with fibroblasts; actives raise or lower the signal
How it was run: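 ELISA quantifies TGF-b1 at 24 h post-dose in a primary human skin co-culture of keratinocytes and fibroblasts, with gain or loss judged against DMSO. Parallel SRB total-protein staining flags overt cytotoxicity.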

[9] = read-out: C-C motif chemokine 2 (Homo sapiens) (UniProt P13500); experiment: BSK_KF3CT_MCP1: BioMAP Diversity Plus: KF3CT Assay for Monocyte Chemoattractant Protein 1 (MCP1/CCL2) Biomarker Activity (AID 2283073); conditions: primary human keratinocytes with fibroblasts; actives raise or lower the signal
How it was run: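 Keratinocytes and foreskin fibroblasts were co-cultured, dosed with chemical, and sampled 24 h later. MCP-1 was quantified by ELISA, and the endpoint was analyzed with bidirectional fitting using DMSO as negative control.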

[10] = read-out: Matrix Metallopeptidase 9 (MMP9), MMP9 (gene 4318); experiment: BSK_KF3CT_MMP9: BioMAP Diversity Plus: KF3CT Assay for Matrix Metallopeptidase 9 (MMP9) Biomarker Activity (AID 2283074); conditions: primary human keratinocytes with fibroblasts; actives raise or lower the signal;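 for AC50: MMP9 protein level quantified by ELISA in the co-culture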
How it was run: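 Values come from bidirectional fitting relative to DMSO of MMP-9 levels, which were measured by ELISA. Measurements were taken 24 h after chemical dosing of a keratinocyte and foreskin fibroblast co-culture.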

[11] = read-out: urokinase plasminogen activator (uPA), PLAU (gene 5328); experiment: BSK_KF3CT_uPA: BioMAP Diversity Plus: KF3CT Assay for urokinase plasminogen activator (uPA) Biomarker Activity (AID 2283075); conditions: primary human keratinocytes with fibroblasts; actives raise or lower the signal
How it was run: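 Values derive from bidirectional fitting against DMSO controls. Keratinocyte/foreskin fibroblast co-cultures received chemical; 24 h later uPA was detected by ELISA, with SRB total-protein staining in parallel wells for overt cytotoxicity.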

[12] = read-out: CD40, CD40 (gene 958); experiment: BSK_LPS_CD40: BioMAP Diversity Plus: LPS Assay for CD40 Biomarker Activity (AID 2283076); conditions: primary human HUVEC with PBMC; actives raise or lower the signal
How it was run: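 CD40 signal, measured by ELISA, is fitted in both directions relative to DMSO vehicle. The system is an LPS-driven human vascular primary co-culture of endothelial cells and PBMC, sampled 24 h after compound addition.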

[13] = read-out: E-selectin (Homo sapiens) (UniProt P16581); experiment: BSK_LPS_Eselectin: BioMAP Diversity Plus: LPS Assay for Eselectin Biomarker Activity (AID 2283077); conditions: primary human HUVEC with PBMC; actives raise or lower the signal
How it was run: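 Signal of E-selectin, detected by ELISA, served as the endpoint; cells were umbilical vein endothelium with PBMC, read 24 h after treatment. DMSO defined baseline, and both increases and decreases were fitted.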

[14] = read-out: Interleukin-8 (IL8), CXCL8 (gene 3576); experiment: BSK_LPS_IL8: BioMAP Diversity Plus: LPS Assay for Interleukin-8 (IL8) Biomarker Activity (AID 2283078); conditions: primary human HUVEC with PBMC; actives raise or lower the signal
How it was run: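 Endothelial cells and PBMC from human donors are co-cultured, treated with chemicals and LPS, then assayed for IL-8 by ELISA after 24 h. Parallel SRB staining (0.1% SRB after 10% TCA fixation, 560 nm) flags cytotoxicity.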

[15] = read-out: Interleukin-1 alpha (IL1a), IL1A (gene 3552); experiment: BSK_LPS_IL1a: BioMAP Diversity Plus: LPS Assay for Interleukin-1 alpha (IL1a) Biomarker Activity (AID 2283080); conditions: primary human HUVEC with PBMC; actives raise or lower the signal
How it was run: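 Measured: IL-1 alpha via ELISA at 24 h in LPS-activated human umbilical vein endothelium–PBMC co-culture. Baseline: DMSO, bidirectional fitting.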

[16] = read-out: Monocyte Chemoattractant Protein-1 (MCP1), CCL2 (gene 6347); experiment: BSK_LPS_MCP1: BioMAP Diversity Plus: LPS Assay for Monocyte Chemoattractant Protein-1 (MCP1) Biomarker Activity (AID 2283081); conditions: primary human HUVEC with PBMC; actives raise or lower the signal;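 for AC50: secreted MCP-1 protein quantified by ELISA in culture supernatant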
How it was run: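 LPS-stimulated HUVEC/PBMC co-culture; chemical, 24 h; MCP-1 by ELISA; bidirectional fit vs DMSO; cytotoxicity via SRB (0.1% stain, 10% TCA fix, 560 nm) in parallel wells.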

[17] = BSK_LPS_PGE2: BioMAP Diversity Plus: LPS Assay for Prostaglandin E2 (PGE2) Biomarker Activity (AID 2283082); conditions: primary human HUVEC with PBMC; actives raise or lower the signal;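 for AC50: secreted prostaglandin E2 measured by ELISA in LPS-stimulated co-culture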
How it was run: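 PGE2 release measured by ELISA in an LPS-activated co-culture of human umbilical vein endothelial cells and peripheral blood mononuclear cells, read at 24 h post-dosing. DMSO served as baseline for bidirectional curve fitting.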

[18] = read-out: Macrophage colony-stimulating factor (MCSF), CSF1 (gene 1435); experiment: BSK_LPS_MCSF: BioMAP Diversity Plus: LPS Assay for Macrophage colony-stimulating factor (MCSF) Biomarker Activity (AID 2283083); conditions: primary human HUVEC with PBMC; actives raise or lower the signal
How it was run: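 Compound is added to a human vascular primary co-culture of umbilical vein endothelium and blood mononuclear cells. After 24 h, M-CSF is quantified by ELISA. Signal changes are fitted in both directions against DMSO.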

[19] = read-out: Tissue Factor, F3 (gene 2152); experiment: BSK_LPS_TissueFactor: BioMAP Diversity Plus: LPS Assay for Tissue Factor Biomarker Activity (AID 2283084); conditions: primary human HUVEC with PBMC; actives raise or lower the signal
How it was run: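 In this co-culture system of umbilical vein endothelium with PBMC, stimulated with LPS, cell-surface CD142 is detected by ELISA at 24 h. Endpoint values derive from bidirectional fitting, DMSO serving as baseline.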

[20] = read-out: Tumor necrosis factor (Homo sapiens) (UniProt P01375); experiment: BSK_LPS_TNFa: BioMAP Diversity Plus: LPS Assay for Tumour Necrosis Factor alpha (TNFa) Biomarker Activity (AID 2283085); conditions: primary human HUVEC with PBMC; actives raise or lower the signal;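 for AC50: TNFa protein level quantified by ELISA in the co-culture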
How it was run: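 TNFa was quantified by ELISA in LPS-activated co-cultures of human endothelial cells and PBMC, 24 h post-dosing. Both increases and decreases versus DMSO were fitted.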

Measured: AC50

Chain of E-selectin (Homo sapiens) (P16581 whole entry, looked up): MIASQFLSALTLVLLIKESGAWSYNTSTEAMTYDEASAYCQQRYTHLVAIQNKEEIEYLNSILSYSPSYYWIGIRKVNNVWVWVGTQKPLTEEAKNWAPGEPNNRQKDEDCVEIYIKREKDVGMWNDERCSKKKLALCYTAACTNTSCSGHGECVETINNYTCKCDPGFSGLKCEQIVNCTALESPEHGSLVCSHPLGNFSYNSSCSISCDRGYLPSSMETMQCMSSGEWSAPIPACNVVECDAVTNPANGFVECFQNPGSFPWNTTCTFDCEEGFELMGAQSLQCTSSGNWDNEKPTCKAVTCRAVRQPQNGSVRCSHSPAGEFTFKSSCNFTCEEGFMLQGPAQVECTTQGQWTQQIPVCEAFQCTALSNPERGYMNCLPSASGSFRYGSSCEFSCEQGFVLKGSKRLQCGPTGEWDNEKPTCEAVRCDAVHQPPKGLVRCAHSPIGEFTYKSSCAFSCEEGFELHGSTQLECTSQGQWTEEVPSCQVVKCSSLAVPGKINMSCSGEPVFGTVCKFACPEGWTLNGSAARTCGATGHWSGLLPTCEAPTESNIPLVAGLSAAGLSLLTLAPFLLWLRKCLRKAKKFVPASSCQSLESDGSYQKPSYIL
Chain of Tumor necrosis factor (Homo sapiens) (P01375 whole entry, looked up): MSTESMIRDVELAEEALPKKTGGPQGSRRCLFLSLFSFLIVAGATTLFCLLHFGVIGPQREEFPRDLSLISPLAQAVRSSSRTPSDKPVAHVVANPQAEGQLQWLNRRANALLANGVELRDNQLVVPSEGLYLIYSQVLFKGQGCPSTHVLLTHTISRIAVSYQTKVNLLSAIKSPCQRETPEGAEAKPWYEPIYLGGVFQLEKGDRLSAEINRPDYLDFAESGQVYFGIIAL

N#[N+]c1ccc2c(S(=O)(=O)[O-])cccc2c1O
inactive: all assays above

CCOC(=O)c1ccccc1C(=C1C=C(Br)C(=O)C(Br)=C1)c1cc(Br)c(O)c(Br)c1
inactive: [5]
active: [1] 4.49 µM and 3.7 µM | [2] 3.56 µM and 3.54 µM | [3] 5.2 µM and 5.41 µM | [4] 3.9 µM and 3.58 µM | [5] 3.4 µM | [6] 3.49 µM and 3.47 µM | [7] 3.46 µM and 3.44 µM | [9] 3.39 µM and 3.47 µM | [10] 3.55 µM and 3.24 µM | [11] 3.6 µM and 3.63 µM | [12] 20.9 µM and 17.5 µM | [13] 21.2 µM and 21.8 µM | [14] 23 µM and 22.9 µM | [15] 17.8 µM and 14.7 µM | [16] 20.8 µM and 20.9 µM | [17] 19.1 µM and 19 µM | [18] 18.7 µM and 17.4 µM | [19] 18.2 µM and 12.6 µM | [20] 19.1 µM and 18.9 µM

C/C=C\C/C=C/CCCCCCCCOC(C)=O
inactive: [5] | [11]
active: [1] 24.6 µM | [2] 28.9 µM | [3] 24.6 µM | [4] 39.4 µM | [6] 26.3 µM | [7] 20 µM | [8] 10.8 µM | [9] 20 µM | [10] 29.5 µM | [12] 20 µM | [13] 30.9 µM | [14] 34 µM | [15] 35.1 µM | [16] 30.5 µM | [17] 35.5 µM | [18] 24.7 µM | [19] 30.4 µM | [20] 32.4 µM

CCCCNc1ccc(NCCCC)c2c1C(=O)c1ccccc1C2=O
inactive: all assays above

CCOc1nc(F)cc2nc(S(=O)(=O)Nc3c(Cl)cccc3C(=O)OC)nn12
inactive: all assays above

CCCCC/C=C\C/C=C\CCCCCCCC(=O)OC
active: [1] 26.9 µM | [2] 28.9 µM | [3] 31.4 µM | [4] 29 µM | [5] 31 µM | [6] 26.9 µM | [7] 30 µM | [8] 16.4 µM | [9] 28.7 µM | [10] 26.7 µM | [11] 30.8 µM | [12] 20 µM | [13] 36.5 µM | [14] 29.5 µM | [15] 31.8 µM | [16] 37.1 µM | [18] 32.5 µM | [19] 20 µM | [20] 36.1 µM
inactive: [17]

COCc1c(C(C)C)nc(C(C)C)c(/C=C/[C@@H](O)C[C@@H](O)CC(=O)O)c1-c1ccc(F)cc1
active: [9] 0.071 µM | [15] 0.00777 µM | [19] 0.00778 µM
inactive: all other assays above

c1ccc2c(c1)ccc1cc3c(ccc4ccccc43)cc12
active: [1] 0.0192 µM | [7] 3.59 µM | [14] 1.84 µM | [19] 0.0342 µM
inactive: [1] | [2] | [3] | [4] | [5] | [6] | [7] | [8] | [9] | [10] | [11] | [12] | [13] | [14] | [15] | [16] | [17] | [18] | [19] | [20]

CC(C)C(=O)C(C)C
inactive: all assays above

O=C(c1ccc(O)cc1)c1ccc(O)cc1O
active: [1] 16.6 µM | [10] 18.4 µM and 11.2 µM
inactive: [1] | [2] | [3] | [4] | [5] | [6] | [7] | [9] | [11] | [12] | [13] | [14] | [15] | [16] | [17] | [18] | [19] | [20]
